# Measured values as given in the supplement of paper PMC8728848.
# The entries come from a sample that favours the strongest signals as a whole.
# Assays:
# Experiment in all cases: glycan array binding signal (z-score within array); higher = stronger binding
# Details in all cases: glycan notation: IUPAC condensed, linker removed
# [1] = biological target: Fuc(a1-2)Gal
# Summary of the method: (§1)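 Glycan array binding is given as a within-array Z-score, which can be read as non-binding when negative. The arrays, 3228 of them, came from the Consortium for Functional Glycomics database and were retained only where the protein sequence was available. Z-scores were averaged across arrays of the same protein sequence at different concentrations or buffers and across linkers.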
# [2] = biological target: Fuc(a1-2)Gal(b1-3)GalNAc(b1-4)[Neu5Ac(a2-3)]Gal(b1-4)Glc
# Summary of the method: as §1
# [3] = biological target: Fuc(a1-2)Gal(b1-3)GlcNAc(b1-3)[Neu5Ac(a2-6)Gal(b1-4)GlcNAc(b1-6)]Gal(b1-4)Glc
# Summary of the method: as §1
# [4] = biological target: Fuc(a1-2)[Gal(a1-3)]Gal(b1-3)GlcNAc
# Summary of the method: as §1
# [5] = biological target: Fuc(a1-2)[Gal(a1-3)]Gal(b1-4)[Fuc(a1-3)]Glc
# Summary of the method: as §1
# [6] = biological target: Fuc(a1-2)[Gal(a1-3)]Gal(b1-4)[Fuc(a1-3)]GlcNAc(b1-3)GalNAc
# Summary of the method: as §1
# [7] = biological target: Fuc(a1-3)[Gal(b1-4)]Glc6S
# Summary of the method: as §1
# [8] = biological target: Fuc(a1-3)[Gal3S(b1-4)]Glc
# Summary of the method: as §1
# [9] = biological target: Gal(a1-3)[Gal(a1-4)]Gal(b1-4)GlcNAc
# Summary of the method: as §1
# [10] = biological target: Gal(a1-4)Gal(b1-4)GlcNAc(b1-2)Man(a1-3)[Gal(a1-4)Gal(b1-4)GlcNAc(b1-2)Man(a1-6)]Man(b1-4)GlcNAc(b1-4)GlcNAc
# Summary of the method: as §1
# [11] = biological target: Gal(b1-2)Gal
# Summary of the method: as §1
# [12] = biological target: Gal(b1-3)GlcNAc(b1-3)Gal(b1-4)GlcNAc(b1-2)Man(a1-3)[Gal(b1-3)GlcNAc(b1-3)Gal(b1-4)GlcNAc(b1-2)Man(a1-6)]Man(b1-4)GlcNAc(b1-4)GlcNAc
# Summary of the method: as §1
# [13] = biological target: Gal(b1-4)Glc
# Summary of the method: as §1
# [14] = biological target: Gal(b1-4)GlcNAc(b1-2)[Gal(b1-4)GlcNAc(b1-4)]Man(a1-3)[GlcNAc(b1-4)][Gal(b1-4)GlcNAc(b1-2)[Gal(b1-4)GlcNAc(b1-6)]Man(a1-6)]Man(b1-4)GlcNAc(b1-4)GlcNAc
# Summary of the method: as §1
# [15] = biological target: Gal(b1-4)GlcNAc(b1-3)Gal(b1-4)GlcNAc(b1-3)Gal(b1-4)GlcNAc(b1-3)Gal(b1-4)GlcNAc(b1-3)Gal(b1-4)GlcNAc(b1-2)[Gal(b1-4)GlcNAc(b1-3)Gal(b1-4)GlcNAc(b1-3)Gal(b1-4)GlcNAc(b1-3)Gal(b1-4)GlcNAc(b1-3)Gal(b1-4)GlcNAc(b1-6)]Man(a1-6)[Gal(b1-4)GlcNAc(b1-3)Gal(b1-4)GlcNAc(b1-3)Gal(b1-4)GlcNAc(b1-3)Gal(b1-4)GlcNAc(b1-3)Gal(b1-4)GlcNAc(b1-2)Man(a1-3)]Man(b1-4)GlcNAc(b1-4)[Fuc(a1-6)]GlcNAc
# Summary of the method: as §1
# [16] = biological target: Gal(b1-4)GlcNAc(b1-3)Gal(b1-4)GlcNAc(b1-3)Gal(b1-4)GlcNAc(b1-3)Gal(b1-4)GlcNAc(b1-3)Gal(b1-4)GlcNAc(b1-3)Gal(b1-4)GlcNAc(b1-2)Man(a1-3)[Gal(b1-4)GlcNAc(b1-3)Gal(b1-4)GlcNAc(b1-3)Gal(b1-4)GlcNAc(b1-3)Gal(b1-4)GlcNAc(b1-3)Gal(b1-4)GlcNAc(b1-3)Gal(b1-4)GlcNAc(b1-2)Man(a1-6)]Man(b1-4)GlcNAc(b1-4)GlcNAc
# Summary of the method: as §1
# [17] = biological target: Gal3S(b1-4)Glc6S
# Summary of the method: as §1
# [18] = biological target: Gal3S6S(b1-4)GlcNAc
# Summary of the method: as §1
# [19] = biological target: Gal3S6S(b1-4)GlcNAc6S
# Summary of the method: as §1
# [20] = biological target: GalNAc(a1-3)GalNAc(b1-3)Gal(a1-4)Gal(b1-4)Glc
# Summary of the method: as §1
# [21] = biological target: GalNAc(b1-3)GlcNAc
# Summary of the method: as §1
# [22] = biological target: GalNAc(b1-4)Gal(b1-4)Glc
# Summary of the method: as §1
# [23] = biological target: GalNAc(b1-4)GlcNAc(b1-3)GalNAc(b1-4)GlcNAc
# Summary of the method: as §1
# [24] = biological target: Glc(a1-6)Glc(a1-6)Glc
# Summary of the method: as §1
# [25] = biological target: GlcNAc(b1-3)Fuc
# Summary of the method: as §1
# [26] = biological target: GlcNAc(b1-3)Gal(b1-4)GlcNAc(b1-3)Gal(b1-4)GlcNAc(b1-2)Man(a1-3)[GlcNAc(b1-3)Gal(b1-4)GlcNAc(b1-3)Gal(b1-4)GlcNAc(b1-2)Man(a1-6)]Man(b1-4)GlcNAc(b1-4)[Fuc(a1-6)]GlcNAc
# Summary of the method: as §1
# [27] = biological target: GlcNAc(b1-3)Gal(b1-4)GlcNAc(b1-3)Gal(b1-4)GlcNAc(b1-3)Gal(b1-4)GlcNAc(b1-3)Gal(b1-4)GlcNAc(b1-2)Man(a1-3)[GlcNAc(b1-3)Gal(b1-4)GlcNAc(b1-3)Gal(b1-4)GlcNAc(b1-3)Gal(b1-4)GlcNAc(b1-3)Gal(b1-4)GlcNAc(b1-2)Man(a1-6)]Man(b1-4)GlcNAc(b1-4)[Fuc(a1-6)]GlcNAc
# Summary of the method: as §1
# [28] = biological target: GlcNAc(b1-3)Gal(b1-4)GlcNAc(b1-6)[GlcNAc(b1-3)]Gal(b1-4)GlcNAc
# Summary of the method: as §1
# [29] = biological target: GlcNAc(b1-3)[GlcNAc(b1-6)]GalNAc
# Summary of the method: as §1
# [30] = biological target: GlcNAc(b1-4)[GlcNAc(b1-6)]GalNAc
# Summary of the method: as §1
# [31] = biological target: GlcNAc6S(b1-3)Gal(b1-4)GlcNAc
# Summary of the method: as §1
# [32] = biological target: Kdn(a2-3)Gal(b1-4)[Fuc(a1-3)]GlcNAc
# Summary of the method: as §1
# [33] = biological target: Man(a1-3)[Man(a1-6)]Man(a1-6)[Man(a1-3)]Man
# Summary of the method: as §1
# [34] = biological target: Neu5Ac(a2-3)Gal(b1-3)GlcNAc6S
# Summary of the method: as §1
# [35] = biological target: Neu5Ac(a2-3)Gal(b1-4)GlcNAc(b1-2)[Neu5Ac(a2-3)Gal(b1-4)GlcNAc(b1-6)]Man(a1-6)[Neu5Ac(a2-3)Gal(b1-4)GlcNAc(b1-2)Man(a1-3)][GlcNAc(b1-4)]Man(b1-4)GlcNAc(b1-4)GlcNAc
# Summary of the method: as §1
# [36] = biological target: Neu5Ac(a2-3)Gal(b1-4)GlcNAc(b1-3)Gal(b1-4)GlcNAc(b1-6)[Gal(b1-3)]GalNAc
# Summary of the method: as §1
# [37] = biological target: Neu5Ac(a2-3)Gal(b1-4)GlcNAc(b1-6)GalNAc
# Summary of the method: as §1
# [38] = biological target: Neu5Ac(a2-6)Gal(b1-4)GlcNAc(b1-3)Gal(b1-4)GlcNAc(b1-3)Gal(b1-4)GlcNAc(b1-2)Man(a1-3)[Neu5Ac(a2-6)Gal(b1-4)GlcNAc(b1-3)Gal(b1-4)GlcNAc(b1-3)Gal(b1-4)GlcNAc(b1-2)Man(a1-6)]GalNAc
# Summary of the method: as §1
# [39] = biological target: Neu5Ac(a2-6)Gal(b1-4)GlcNAc(b1-3)[Neu5Ac(a2-6)Gal(b1-4)GlcNAc(b1-6)]GalNAc
# Summary of the method: as §1
# [40] = biological target: Neu5Ac(a2-8)Neu5Ac(a2-3)[Gal(b1-3)GalNAc(b1-4)]Gal(b1-4)Glc
# Summary of the method: as §1
# [41] = biological target: Neu5Ac(a2-8)Neu5Gc(a2-3)Gal(b1-4)GlcNAc
# Summary of the method: as §1
binder,measurement,setting,value
PX9961K-bvu-480-28-480 (Bacteroides vulgatus) (protein) NKIPTTMAFRTVTDVDNAVNGLYDLMSGSGYYGAAMFAYGDMKGDDMQSSEESGVCNTCYMFNHRPNSLNAGSLWGRPFYILREAWNILNAIAEGKIESGDEKKLNALKGETMAVIALCQFDLTRCFGYPYTKDKGASLGAPLIDHLVGTYENPPRSTVAQAYDFIIETLEEAVTLMSEEKNNGRMNKYAARALLARIYLYHDDNRKAFDLADQLIKDADTSGSYALYPHEKYVAAWSVEAKFGSESFFEIANSVDDTPGRDSWGYLLNWYGYQKGFVTQKYAEQMLADPGDVRGHLLEENKYAGKTVWWLYKLRGTDLKTAPLECNNVVLRLSEVYLIAAEAGCKLGGDAAVQGLGYLNEIVKRGNPDNEVTMADYTLDRVLDERSKELVGEGHRFFDLLRNGKTIVRKGGYHLPSVDEEVDWDFYKCVLPIPEDQFIFSPEMEQNPGYPKN,glycan array binding signal (z-score),[1],-0.335
same,glycan array binding signal (z-score),[2],-0.817
same,glycan array binding signal (z-score),[3],-0.084
same,glycan array binding signal (z-score),[4],-0.605
same,glycan array binding signal (z-score),[5],0.151
same,glycan array binding signal (z-score),[6],-0.75
same,glycan array binding signal (z-score),[7],0.583
same,glycan array binding signal (z-score),[8],0.709
same,glycan array binding signal (z-score),[9],3.09
same,glycan array binding signal (z-score),[10],1.47
same,glycan array binding signal (z-score),[11],0.817
same,glycan array binding signal (z-score),[12],0.157
same,glycan array binding signal (z-score),[13],-0.177
same,glycan array binding signal (z-score),[14],0.328
same,glycan array binding signal (z-score),[15],1.61
same,glycan array binding signal (z-score),[16],1.2
same,glycan array binding signal (z-score),[17],0.273
same,glycan array binding signal (z-score),[18],0.512
same,glycan array binding signal (z-score),[19],1.05
same,glycan array binding signal (z-score),[20],-0.347
same,glycan array binding signal (z-score),[21],0.085
same,glycan array binding signal (z-score),[22],0.362
same,glycan array binding signal (z-score),[23],-0.336
same,glycan array binding signal (z-score),[24],-0.638
same,glycan array binding signal (z-score),[25],1.16
same,glycan array binding signal (z-score),[26],1.89
same,glycan array binding signal (z-score),[27],0.909
same,glycan array binding signal (z-score),[28],1.77
same,glycan array binding signal (z-score),[29],-0.501
same,glycan array binding signal (z-score),[30],0.135
same,glycan array binding signal (z-score),[31],1.58
same,glycan array binding signal (z-score),[32],-0.426
same,glycan array binding signal (z-score),[33],2.06
same,glycan array binding signal (z-score),[34],0.976
same,glycan array binding signal (z-score),[35],1.59
same,glycan array binding signal (z-score),[36],-0.074
same,glycan array binding signal (z-score),[37],-0.742
same,glycan array binding signal (z-score),[38],1.68
same,glycan array binding signal (z-score),[39],-0.532
same,glycan array binding signal (z-score),[40],-0.283
same,glycan array binding signal (z-score),[41],19.1
